Inconclusive results are not listed. Active and inactive are the calls of the source. Calls come from the whole dose curve; as a rule, active = well fitted curve in the direction sought with a large enough effect; inconclusive = small, poorly fitted or top-dose-only effect, or another doubt; inactive = no such curve, though single readings can be large; an effect the other way counts as inactive or inconclusive.
What was measured:
[1] = qHTS to identify inhibitors of the type 1 interferon - major histocompatibility complex class I in skeletal muscle: primary screen against the NCATS LOPAC collection (AID 1347405);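 note: lytic HiBiT luminescence reporting HLA-B protein level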; note: potency is the fitted concentration of half-maximal effect
Procedure, shortened: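 HLA-B HiBiT myoblasts, IFN-b 4 ng/ml, dexamethasone-free medium; compounds 7-pt 1:4.3 titration, top 46 uM final; 24 h at 37 C; Nano-Glo HiBiT lytic reagent, 10 min RT, luminescence.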

[2] = qHTS to identify inhibitors of the type 1 interferon - major histocompatibility complex class I in skeletal muscle: primary screen against the NCATS Pharmaceutical Collection (AID 1347407);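 note: luminescence of HiBiT knocked into endogenous HLA-B as interferon-induced MHC class I level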
Procedure, shortened: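 Immortalized human myoblasts (C25cl48) with HiBiT knocked into endogenous HLA-B*08:01 were stimulated with 4 ng/ml IFN-beta and treated with compounds (8-point, 1:5, top 46 uM final) for 24 h at 37 C; HiBiT lytic luminescence read.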

[3] = qHTS for inhibitors of adenylyl cyclases using a fission yeast platform: a pilot screen against the NCATS LOPAC library (AID 1347410)
Procedure, shortened: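 S. pombe CHP2027 (AC9-GNAS-PDE4D2) carrying a PKA-repressed fbp1-GFP reporter was exposed to LOPAC compounds (final up to 57 µM) for 18 h at 30C in the dark, in EMM with histidine, lysine and uracil; GFP gain-of-signal read by laser scanning cytometry.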

[4] = target: Protein phosphatase 1D (Homo sapiens) (UniProt O15297); assay: RapidFire Mass Spectrometry qHTS Assay for Modulators of WT P53-Induced Phosphatase 1 (WIP1) (AID 1347424);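 note: amount of dephosphorylated VEPPL-S-QETFS peptide product formed by WIP1; series mostly up to about 63 µM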
Protein phosphatase 1D (Homo sapiens), sequence (O15297 whole entry, looked up): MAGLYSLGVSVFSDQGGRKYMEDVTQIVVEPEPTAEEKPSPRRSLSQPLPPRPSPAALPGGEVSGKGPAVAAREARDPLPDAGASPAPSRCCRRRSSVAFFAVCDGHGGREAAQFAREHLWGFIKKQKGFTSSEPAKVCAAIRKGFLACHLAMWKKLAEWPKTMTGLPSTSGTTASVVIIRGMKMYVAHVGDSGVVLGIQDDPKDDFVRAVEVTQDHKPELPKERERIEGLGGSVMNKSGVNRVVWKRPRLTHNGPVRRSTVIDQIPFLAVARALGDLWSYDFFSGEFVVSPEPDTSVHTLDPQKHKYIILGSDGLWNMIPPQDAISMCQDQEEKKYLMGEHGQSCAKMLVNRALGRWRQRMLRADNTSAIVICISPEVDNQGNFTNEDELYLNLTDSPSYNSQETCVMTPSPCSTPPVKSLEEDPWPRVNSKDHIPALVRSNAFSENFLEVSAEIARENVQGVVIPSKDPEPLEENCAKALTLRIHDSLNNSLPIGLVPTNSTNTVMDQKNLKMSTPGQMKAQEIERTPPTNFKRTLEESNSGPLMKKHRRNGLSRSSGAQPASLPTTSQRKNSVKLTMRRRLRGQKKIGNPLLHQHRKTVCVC
Procedure, shortened: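 Mass-spectrometric measurement of dephosphorylated peptide after a 5 min room-temperature reaction of 10 nM WIP1 with 2 uM phosphopeptide, following 1 h compound preincubation in 30 mM MgCl2 buffer.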

[5] = target: Protein phosphatase 1D (Homo sapiens) (UniProt O15297); assay: Rhodamine-PBP qHTS Assay for Modulators of WT P53-Induced Phosphatase 1 (WIP1) (AID 1347425)
Procedure, shortened: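 The read-out is the change in Rhodamine-PBP fluorescence (f1 - f0, ex 525/em 598 nm) as Pi is released, read each minute for 11 min. Final reaction: 5 nM WIP1, 10 uM phosphopeptide VEPPL-pS-QETFS, 10 uM Rh-PBP, 50 mM Tris-HCl pH 7.5, 30 mM MgCl2. Compound was preincubated with enzyme for 1 hour at room temperature.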

[6] = Validation qHTS assay for inhibitors of Activation Induced Cytidine Deaminase (AID): UDG Counterscreen signal (AID 1347427)
Procedure, shortened: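 Fluorescence at 560 nm excitation, 665 nm emission reports UDG signal after 250 mM NaOH (2x) addition and 30 min. Enzymes (AID 1 uM, UDG 2 U/mL, at 4/3x) preincubated 10 min with compound, then 4 h with 4x 250 nM DJC20/DJC23 substrate at room temperature.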

[7] = target: Single-stranded DNA cytosine deaminase (Homo sapiens) (UniProt Q9GZX7); assay: Validation qHTS assay for inhibitors of Activation Induced Cytidine Deaminase (AID): AID signal (AID 1347429)
Single-stranded DNA cytosine deaminase (Homo sapiens), sequence (Q9GZX7 whole entry, looked up): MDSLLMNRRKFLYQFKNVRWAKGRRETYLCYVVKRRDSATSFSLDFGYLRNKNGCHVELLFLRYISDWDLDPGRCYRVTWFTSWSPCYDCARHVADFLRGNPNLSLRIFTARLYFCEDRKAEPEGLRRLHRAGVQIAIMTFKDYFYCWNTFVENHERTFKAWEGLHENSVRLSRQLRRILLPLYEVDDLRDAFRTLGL
Procedure, shortened: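 AID+UDG coupled FRET deamination; cpds up to 114 uM final; DJC20/DJC23 substrate, 4 hr RT; NaOH stop, 30 min RT; read Ex 540/Em 590.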

[8] = qHTS to identify inhibitors of the type 1 interferon - major histocompatibility complex class I in skeletal muscle: primary screen against the NCATS Mechanism Interrogation Plate v5.0 (MIPE) Libary (AID 1347411); note: nearly all actives have a fitted effect of over 65% in size; note: potency is the fitted concentration of half-maximal effect
Procedure, shortened: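 HLA-B HiBit myoblasts, dexamethasone-free medium + 4 ng/ml IFN-b, 24 h compound, 11-pt 1:3 from 46 uM final. Readout: Nano-Glo HiBiT lytic luminescence after 10 min lysis, RT.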

Measured: Potency

Cc1ccc(S(=O)(=O)N[C@@H](CCCCN)C(=O)CCl)cc1
not listed: [8]
inactive: all other assays above

Cc1ncc(CNC(=O)N(CCCl)N=O)c(N)n1
not listed: [5] | [8]
inactive: all other assays above

CC[C@@H](CO)NC(=O)[C@@H]1C=C2c3cccc4[nH]cc(c34)C[C@H]2N(C)C1
not listed: [8]
inactive: all other assays above

C#CCN(C)[C@H](C)Cc1ccccc1
inactive: [2] | [8] | [4]

CN1C[C@H](CNC(=O)OCc2ccccc2)C[C@@H]2c3cccc4c3c(cn4C)C[C@H]21
not listed: [8]
inactive: all other assays above

Cn1c(CCCC(=O)O)nc2cc(N(CCCl)CCCl)ccc21
inactive: [1] | [3] | [8] | [4] | [5]

CNCC(O)c1ccc(O)cc1 (stereo unspecified)
inactive: all assays above

COc1ccc(C(CN(C)C)C2(O)CCCCC2)cc1 (stereo unspecified)
not listed: [2] | [8]
inactive: all other assays above

c1ccc2c(c1)OCC(C1=NCCN1)O2 (stereo unspecified)
not listed: [1] | [8]
inactive: all other assays above

Cc1cccc(C)c1NC1=NCCCS1
not listed: [8]
inactive: all other assays above

C[C@@H]1O[C@@H](O[C@H]2C[C@@H](O)[C@]3(CO)[C@H]4[C@H](O)C[C@]5(C)[C@@H](C6=CC(=O)OC6)CC[C@]5(O)[C@@H]4CC[C@]3(O)C2)[C@H](O)[C@H](O)[C@H]1O
active: [1] 44.7 nM | [8] 37 nM
not listed: [2]
inactive: all other assays above

CN(C)[C@@H]1C(=O)C(C(N)=O)=C(O)[C@@]2(O)C(=O)C3=C(O)c4c(O)cccc4[C@@](C)(O)[C@H]3C[C@@H]12
inactive: [2] | [8]

c1ccc(C2CC2)c(OCC2=NCCN2)c1
not listed: [8]
inactive: all other assays above

CCCN1CCC[C@@H]2Cc3nc(N)ncc3C[C@H]21
not listed: [8]
inactive: all other assays above

CC(=O)[C@H]1CC[C@H]2[C@@H]3CC[C@H]4C[C@](C)(O)CC[C@]4(C)[C@H]3CC[C@]12C
not listed: [2] | [8]
inactive: all other assays above
